The target of the first assay is ADAD1. The experiment in a line: pooled miR-30 sensor sort-seq; sequence = guide strand. The conditions noted are these: shRNA.
Take TATAGCTACAACCTCATGTTGT: the sensor-assay potency score (higher = more potent) worked out at 0.156.

Sequence TTGCTGTAACAACAGCATGAGT showed a sensor-assay potency score (higher = more potent) of -1.53.

In turn, TCAACTTACATTTAGCTTCTTG displayed a sensor-assay potency score (higher = more potent) of -0.0304.

In the case of TTTAGGACAGTAAACAGTCAGA, the sensor-assay potency score (higher = more potent) was -1.

In the case of TTAGTTGATTAAATCTTTCTTT, the sensor-assay potency score (higher = more potent) was 0.397.

For the sequence TTGACTAAGTAAAACATTGGAA, the sensor-assay potency score (higher = more potent) was -0.221.

Sequence TAAACCGACTTAACATTGCAGC displayed a sensor-assay potency score (higher = more potent) of -0.535.

For the sequence TTGATTTTTCCATCATAGCAGG, the sensor-assay potency score (higher = more potent) was -0.926.

The sequence TTATTCTATTAACACCATCTTT registered a sensor-assay potency score (higher = more potent) of -0.934.

In turn, TAAACTAATATGAGGTCTGTTG displayed a sensor-assay potency score (higher = more potent) of -1.14.

As for TAGTTATCGTCTTTGTCGCTGG, the sensor-assay potency score (higher = more potent) is -0.46.

Another assay has as its target ADAM18. Described as above. The conditions noted are these: shRNA.
With TTATACTCTGCATTCTCTCTGT, the sensor-assay potency score (higher = more potent) came to 0.461.

Consider TTATATGCTCAAATCTTGCTGA, for which the sensor-assay potency score (higher = more potent) was -0.162.

Consider TATGTGGCTGAACACAAGCTAA, for which the sensor-assay potency score (higher = more potent) is -1.54.

Sequence TCATTTGACTTAATCTTCCGTG displayed a sensor-assay potency score (higher = more potent) of 0.722.

Sequence TATTCCTTCAGAACCTTCGTGG gave a sensor-assay potency score (higher = more potent) of 0.508.

In turn, TTGAACTGGGTAAACATAGTGT yielded a sensor-assay potency score (higher = more potent) of -0.273.

On to TTGATGTACAACATGGTCCAGA, for which the sensor-assay potency score (higher = more potent) is -0.506.

In the case of TAACAGTCAATTTGAACTGGGT, the sensor-assay potency score (higher = more potent) was determined as 0.214.

The sequence TTTGACTTAATCTTCCGTGGAA had a sensor-assay potency score (higher = more potent) of 0.749.

Sequence TTCATTATATGTATAAACCAAA displayed a sensor-assay potency score (higher = more potent) of -1.38.

Consider TATGACTGTAATTTACTGCTAA, for which the sensor-assay potency score (higher = more potent) stood at 0.177.

Sequence TATAACAGTCAATTTGAACTGG displayed a sensor-assay potency score (higher = more potent) of 0.382.

The values above are taken from the OligoGym collection.
Note: reference of the scale not given here.
